HPGD block – blocks human HPGD enzyme activity. AID 894. purified HPGD, NADH fluorescence kinetic, PGE2 substrate. 4.3% of 150,000 active. Potency, µM, for inactives: at the top dose activity change, negative = inhibition, usual class: inhibitors. P15428; active means well fitted inhibition curve with a large enough effect, not every such curve was filed as active; inconclusive means small, poorly fitted or top-dose-only effect, or another doubt; inactive means no such curve, though single readings can be large or run the other way; further: potency means the concentration at half of the fitted maximal effect
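NADH formation kinetics: reaction with 30 uM PGE2 and 1 mM NAD+ (final), 20 nM enzyme, Tris-HCl pH 8 with Tween 20, after 15 min compound preincubation at room temperature. Fluorescence change, last versus first of five reads.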
IMPase inh – IMPase inhibition in cells; P97697; CHO-M1 cells, IP1 accumulation, HTRF TR-FRET ratio; inhibition (IP1 accumulation), % at 46.1 µM; 120,000 tested, under 10 active; AID 901; active means well fitted curve in the direction sought with a large enough effect in the signal ratio, not every such curve was filed as active; inconclusive means small, poorly fitted or top-dose-only effect, or a change in a side signal; inactive means no such curve, though single readings can be large or run the other way; the % refers to the signal ratio;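 further: cells stimulated with carbachol in lithium chloride buffer; plate controls were DMSO basal wells for no effect and reference inhibitor wells for full effect; higher means more IMPase inhibition seen as more IP1 and lower FRET ratio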
Target sequence (P97697 whole entry, looked up): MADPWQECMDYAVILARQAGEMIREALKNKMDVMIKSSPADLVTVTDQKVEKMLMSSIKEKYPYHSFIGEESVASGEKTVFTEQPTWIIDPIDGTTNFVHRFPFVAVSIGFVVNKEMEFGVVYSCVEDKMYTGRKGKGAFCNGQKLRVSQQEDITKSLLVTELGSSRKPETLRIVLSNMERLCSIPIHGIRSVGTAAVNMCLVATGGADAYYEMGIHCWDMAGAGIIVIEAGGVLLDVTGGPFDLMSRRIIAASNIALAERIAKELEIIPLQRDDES
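CHO-M1, 2000 cells/well, cultured 16–30 h; cpd up to 46 uM; carbachol (50 uM solution, stimulation buffer w/ 50 mM LiCl, pH 7.4), 30 min 37C; IP-One TR-FRET, 10 min RT; Ex 320/Em 665, 620; Hill-fit AC50.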
ALDH1A1 block – inhibitors of human aldehyde dehydrogenase 1A1; P00352; Purified ALDH1A1, NADH fluorescence, propionaldehyde substrate; Potency, µM (top dose mostly 75.3 µM), for the others: top-dose activity, negative = inhibition, hits mostly inhibitors; 7.3% of 220,000 active; AID 1030; active means well fitted inhibition curve with a large enough effect, not every such curve was filed as active; inconclusive means small, poorly fitted or top-dose-only effect, or another doubt; inactive means no such curve, though single readings can be large or run the other way;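 further: potency means the concentration at half of the fitted maximal effect; plate controls were no enzyme wells and a reference inhibitor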
Target sequence (P00352 whole entry, looked up): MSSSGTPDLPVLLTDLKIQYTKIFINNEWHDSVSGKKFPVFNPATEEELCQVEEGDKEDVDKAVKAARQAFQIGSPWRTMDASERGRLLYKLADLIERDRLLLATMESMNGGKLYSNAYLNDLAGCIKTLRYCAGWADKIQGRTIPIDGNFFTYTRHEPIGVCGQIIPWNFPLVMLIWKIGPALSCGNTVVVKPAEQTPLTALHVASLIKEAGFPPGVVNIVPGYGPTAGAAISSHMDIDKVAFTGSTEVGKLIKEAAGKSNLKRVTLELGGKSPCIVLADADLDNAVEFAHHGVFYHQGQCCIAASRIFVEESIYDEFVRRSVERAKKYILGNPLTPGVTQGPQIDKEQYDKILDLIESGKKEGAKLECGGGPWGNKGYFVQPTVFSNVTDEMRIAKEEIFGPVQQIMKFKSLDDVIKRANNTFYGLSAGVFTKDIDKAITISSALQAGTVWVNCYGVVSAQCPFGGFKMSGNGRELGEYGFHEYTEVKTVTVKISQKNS
PNC inhibitor – perinucleolar compartment assembly inhibition | 3.1% of 140,000 active | PC3M PTB-GFP, PNC prevalence imaging, 16 h; hits give low values | activity change (PNC), negative = inhibition, % at 10 µM;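 active means readout at or below -70, meaning at least 70% loss of cells showing the perinucleolar compartment, a nuclear body marking cancer cells; inconclusive means readout between -30 and a set limit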;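 further: plate controls were DMSO wells for no effect and camptothecin positive control wells for full effect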
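PC3M cells stably expressing PTB-GFP, 750–1000 cells/well, treated 16 h at 37 °C with compound (23 nl of library stock), in duplicate. After paraformaldehyde fixation and Hoechst stain, imaged at 20x; PNC prevalence scored by image analysis.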
IMPase Li inh – membrane-permeable IMPase blocker, potentiated with lithium; CHO-M1 cells, IP1 TR-FRET (IP-One), carbachol + lithium; Potency, µM (highest dose often 59.4 µM), for the others: at the top dose activity, negative = IMPase inhibition, hits mostly inhibitors; 0.35% of 210,000 active;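 further: IP1 builds up when IMPase is blocked and the TR-FRET signal falls; potency means the concentration at half of the fitted maximal effect; plate controls were basal vehicle for no effect and high inhibitor control for full effect; nearly all actives have a fitted effect of over 50% in size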
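IP1 accumulation measured by competitive TR-FRET in lysed CHO-M1 cells after 30 min compound exposure at 37C, with a small lithium addition to potentiate weak responses. Hill-equation AC50 from ratio and donor-channel data.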
12-hLO inh – blocks human 12-lipoxygenase activity; P18054; purified 12-hLO, xylenol orange hydroperoxide absorbance; Potency, µM (highest dose often 57.1 µM), without a hit: top-dose activity change, negative = inhibition, actives largely listed as inhibitors; 0.12% of 150,000 active; further: potency means the concentration at half of the fitted maximal effect; nearly all actives have a fitted effect of over 55% in size
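Purified human 12hLO (150 nM), preincubated 15 min with compound, then 40 uM arachidonic acid for 30 min, room temperature, Hepes pH 7.0 with 0.01% Triton X-100. Hydroperoxide detected by ferrous iron/xylenol orange; 573/405 nm absorbance ratio gives reaction progress.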
* hit, by the source's call; ? = inconclusive; · = no result given; ! = not active in a repeat; [ ] = dose if it differs, or a comment. Compounds with a hit are over-represented: about 11% of the library has one in this group of screens. Unless noted, the call rests on the fitted dose curve; in most records, active means well fitted curve in the direction sought with a large enough effect; inconclusive means small, poorly fitted or top-dose-only effect, or another doubt; inactive means no such curve, though single readings can be large; an effect the other way counts as inactive or inconclusive. Unless noted, on the % scale 0 is the no-effect control and ±100 the full control effect.

SMILES	HPGD block	IMPase inh	ALDH1A1 block	PNC inhibitor	IMPase Li inh	12-hLO inh
CC1=CC(=O)N(c2ccc(C)cc2)C1c1ccc(Cl)cc1 (stereo unspecified)	22µM*	·	-2%	33	-2%	0%
O=C(NC1CCCCCC1)C(=S)N1CCCC1	·	·	-6%	·	0%	·
CCOc1cc(C(=O)Nc2cccc3cccnc23)cc(OCC)c1OCC	·	15	·	·	·	·
Fc1cccc(Cl)c1/C=N\N=C1c2ccccc2-c2ccccc21	-6%	·	3%[13.5 µM]	·	5%	-1%[11.4 µM]
CC(C)[C@H](O)CC[C@@H](C)C1CC[C@H]2C3CC=C4C[C@@H](O)CC[C@]4(C)C3CC[C@]12C (stereo partly specified)	·	·	3%	·	4%	·
O=c1c2c3c(sc2ncn1/N=C/c1ccccc1)CCCC3	0%	-6[0.369 µM]	11µM*	-16	8%	-3%
O=c1c(Cl)c(N2CCNCC2)cnn1C12CC3CC(CC(C3)C1)C2	·	·	4%	·	9%	·
CC1=CC(c2ccccc2)n2nc(NS(=O)(=O)c3ccc(C)cc3)nc2N1 (stereo unspecified)	?	-16	0.63µM*	-10	·	-7%
O=C(CCNC(=O)c1ccccc1)Nc1ccc(F)c(Cl)c1	-7%	-13	7%	?	1%	2%
O=C(c1cc(Br)ccc1Cl)N1CCCC1	·	·	-2%	·	4%	·
O=C(CSc1cccs1)Nc1ccc2ccccc2c1	28µM*	10	?	60	26%[38.3 µM]	2%
COc1ccc(N=C2SCC(=O)N2Cc2ccccc2)cc1	·	·	?	·	-4%	·
Cc1ccc(CCN2CC(C(=O)NCCN3CCCCCC3)CC2=O)cc1 (stereo unspecified)	2%	5	11%	-12	6%[38.3 µM]	-7%
Cc1ccc(S(=O)(=O)NNc2ccccc2)cc1	5µM*	9	5.6µM*	-16	-8%[38.3 µM]	16µM*
COCCCN1C(=O)c2ccc(C(=O)NCc3ccco3)cc2C1=O	-17%	4	13µM*	8	-4%[38.3 µM]	-1%
c1cncc(-c2nn3c(Cn4cnc5ccccc54)nnc3s2)c1	3.2µM*	6	1µM*	-28	6%[38.3 µM]	3%
Cc1ccc(OCC(=O)N(c2ccc(C)cc2)S(=O)(=O)c2ccc(Cl)cc2)cc1	·	-2	·	·	·	·
CCn1c(=N)c(C(=O)NCC2CCCO2)cc2c(=O)n3cc(C)ccc3nc21 (stereo unspecified)	·	-19	·	·	·	·
CCCCNS(=O)(=O)c1ccc2nc(SCC(=O)Nc3cccc(F)c3)[nH]c2c1	-3%	·	-15%	-98*	-10%	-3%
COc1ccc2cc(C(c3nnnn3Cc3ccccc3)N3CCCCCC3)c(=O)[nH]c2c1 (stereo unspecified)	-8%	?	14µM*	2	-1%[38.3 µM]	-16%
Cc1cc(C)c2c(=O)n(CC(=O)N3CCC(N4CCCCC4)CC3)sc2n1	13µM*	4	13µM*	0	12%[38.3 µM]	-11%
CCc1ccccc1NC(=O)CN(c1ccccc1OC)S(=O)(=O)c1ccc(C)cc1	·	4	·	·	·	·
COc1ccc(OC)c(C2NC(=O)NC(C)=C2C(=O)Nc2cc(C)cc(C)c2)c1 (stereo unspecified)	·	15	·	·	·	·
CCCCSc1nc(SCC(=O)NCc2ccco2)c2c3c(sc2n1)COC(C)(CC)C3 (stereo unspecified)	-25%	-14	22µM*	-10	9%[38.3 µM]	-5%
C[C@H](NC(=O)[C@@H]1C[C@H]1[C@@H](NC(=O)OCc1ccccc1)c1ccccc1)c1ccccc1	-3%	·	2%	·	-14%	-4%
SMILES	HPGD block	IMPase inh	ALDH1A1 block	PNC inhibitor	IMPase Li inh	12-hLO inh
Cc1nn(CC(C)C)c(=S)[nH]c1=O	-10%	-12	-11%	-83*	22%[38.3 µM]	-6%
COc1ccccc1C(=O)/C=C/c1ccc(N2CCCCC2)c([N+](=O)[O-])c1	-11%	6	6.3µM*	?	4%	-5%
CCCCCCCCCCCCCCCC[n+]1cccc(C(=O)N(CC)CC)c1	1%	·	?	?	24%	0%
CCOCN(C(=O)CSc1nc2ccccc2[nH]1)c1c(C)cccc1CC	·	17	·	·	·	·
O=C1/C(=C/c2ccco2)Oc2c1ccc(O)c2CN1CCCCC1	?	·	?	48	3%	-8%
CC1CCCN(C(=O)C(Cc2ccccc2)n2cccc2)C1 (stereo unspecified)	14µM*	5	-2%	21	13%[38.3 µM]	-4%
CCOC(=O)CN1C(=O)C(O)(CC(=O)c2cccc(OC)c2)c2ccccc21 (stereo unspecified)	0%	-9	0.28µM*	-21	-8%[38.3 µM]	0%
CCOc1ccc2nc(SCC(=O)N3CCCc4ccccc43)sc2c1	-11%	11	4%	?	8%[38.3 µM]	-2%
COC(=O)Nc1nn(-c2ccc(OC)cc2)c(=O)c(C#N)c1C	·	·	25µM*	·	-5%	·
Cc1nc(CSc2ccc(Cl)cc2)cc(N2CC(C)OC(C)C2)n1 (stereo unspecified)	·	·	6%	·	6%	·
CCOC(=O)CSc1nc(C)c(C(C)=O)cc1C#N	22µM*	-7	20%	13	9%	8%
CCOc1ccc2c3c(c(=O)oc2c1OCC)CCCC3	-24%	-6	?	?	0%[38.3 µM]	-1%
Cc1ccc(-c2cc3nc(C)cc(NCc4ccco4)n3n2)cc1	?	-4	?	-104*	12%[38.3 µM]	3%
O=C(Cc1ccccc1)NC(=S)Nc1cccc(C(F)(F)F)c1	·	-11	-5%	?	·	?
CCOC(=O)c1c(NC(=O)CSc2nnc(-c3ccco3)o2)sc(C(C)=O)c1C	16µM*	?	-11%	-24	-20%[38.3 µM]	-3%
Nc1[nH]c(=S)[nH]c(=O)c1-c1ccccc1	25µM*	-1	?	16	10%[38.3 µM]	1%
C/C=C1/C(=O)C[C@@H]2[C@H]3CCC4=CC(=O)CC[C@]4(C)[C@@H]3CC[C@]12C	·	·	-7%	·	6%	·
c1ccc(CCNc2ncnc3scc(C4COc5ccccc5O4)c23)cc1 (stereo unspecified)	-16%	13	0.056µM*	?	56%[38.3 µM]	-3%
CCN(CC)S(=O)(=O)c1ccc(-c2nnc(SCC(=O)Nc3ccc(OC)cc3)o2)cc1	-15%	-11	-4%	53	6%	-2%
Cc1nn(CCc2nn[nH]n2)c2nc(-c3ccc(Br)cc3)cc(C(F)(F)F)c12	·	·	?	·	2µM*	·
CCC1CCCCN1C(=O)CSc1nnc(-c2c[nH]c3ccccc23)o1 (stereo unspecified)	-20%	8	13µM*	-19	-6%[38.3 µM]	-1%
CCN1C(=O)c2cccc3c(S(=O)(=O)Nc4ccccn4)ccc1c23	-5%	-4	7.9µM*	33	6%[38.3 µM]	-3%
